These molecules were tested on Plasmodium falciparum (assay: GSK_TCMDC: Inhibition of Plasmodium falciparum 3D7 in whole red blood cells, using parasite LDH activity as an index of growth. Test compounds present at 2uM).
Assay type: functional

SMILES	Inhibition [%]
CC1(C)CNCc2cc(NC(=O)/C=C/c3ccc(Cl)cc3)ccc21.Cl	82
Cc1cccc2nc(-c3cccc(-c4ccc(CNCCc5ccncc5)cc4)c3)[nH]c12.O=C(O)C(F)(F)F	100
CN1CCC[C@H]1COc1ccc(CN2CC[C@H](NC(=O)c3ccc(Cl)c(Cl)c3)C2)cc1Br.O=C(O)C(F)(F)F	100
Cc1nnsc1C(=O)Nc1cccc(-c2ccc(-c3nc4ccccc4[nH]3)cc2)c1	100
Cc1cc2cc(-c3ccc(CN)cc3)ccc2nc1N	92
O=C(Cc1ccc(NC(=O)c2ccc(O)c(-c3ccc(Cl)c(Cl)c3)c2)cc1)NCCN1CCCCC1	95
O=C(NCCCN1CCOCC1)c1ccc(-c2cccc(NC(=O)c3ccc(Cl)c(Cl)c3)c2)cc1	100
C#CCCOc1ccc2ccccc2c1CNCCCCCCNCc1c(OCCC#C)ccc2ccccc12	100
O=C(C=Cc1ccc(Cl)c(Cl)c1)NCCCCCN1CCC(CCCNS(=O)(=O)c2ccc(F)cc2)CC1	93
CCCc1ccc(NC(=O)c2ccc(CN3CCCN(CC4CCCCC4)CC3)cc2)cc1.O=C(O)C(F)(F)F	95
COC(=O)C(c1ccc(NC(=O)[C@H](CC(C)C)NC(=O)OC(C)(C)C)cc1)c1ccc(NC(=O)[C@H](CC(C)C)NC(=O)OC(C)(C)C)cc1	94
O=C(O)C(F)(F)F.c1ccc(CNCc2cccc(-c3ccc(-c4nc5ccccc5[nH]4)s3)c2)cc1	95
CCc1cn2c3c(cc(C(=O)N[C@@H](Cc4ccccc4)[C@H](O)CNC(C)(C)c4cccc(OC)c4)cc13)N(C)S(=O)(=O)C2.O=CO	98
COc1cccc2c1CCN(CCN1CCC(CNC(=O)c3ccc(-c4ccc(C#N)cc4)cc3)CC1)C2	99
CCc1cn2c3c(cc(C(=O)N[C@@H](Cc4ccccc4)[C@H](O)CNCCOC)cc13)N(C)S(=O)(=O)CC2.O=CO	98
C[C@@H](CNc1ccnc(Nc2ccc3[nH]c(=O)[nH]c3c2)n1)c1ccccc1	100
C[C@@H]1CN(C(c2cccc(O)c2)c2cccc(C(=O)N(C)c3cccc(F)c3)c2)[C@@H](C)CN1C(c1cccc(O)c1)c1cccc(C(=O)N(C)c2cccc(F)c2)c1.Cl (stereo not given in full)	91
Cc1cccc2nc(-c3cccc(-c4cccc(C(=O)NCc5nccn5C)c4)c3)[nH]c12	99
Cc1ccc2cc(C3NC(=O)c4ccccc4N3)c(Cl)nc2c1 (stereo not given)	91
Cc1cccc2nc(-c3ccc(-c4cccc(CNCCNC(=O)c5ccnn5C)c4)s3)[nH]c12.O=C(O)C(F)(F)F	100

SMILES	Inhibition [%]
CC(C)(Oc1c(C2CCN(CCCCNC(=O)c3ccc(-c4ccc(Cl)cc4)cc3)CC2)ccc2c1CCCC2)C(N)=O	93
CN1CCC(NCc2ccc(-c3cccc(S(=O)(=O)NCC4CCCO4)c3)cc2)CC1.O=C(O)C(F)(F)F (stereo not given)	90
COc1ccccc1COc1c(C)nc(N)nc1N.Cl	98
CSC1=NC(=Nc2c(C)cccc2C)C2(CCCCC2)N1c1ccccc1Cl	95
COc1cccc2cc(C(=O)N[C@@H](CC(C)C)C(=O)NC3CC[C@@H](C)N(C(=O)Nc4ccncc4)CC3=O)oc12 (stereo not given in full)	95
Cc1cc2nc(-c3cccc(C(=O)NC4CCN(Cc5ccccc5)CC4)c3)[nH]c2cc1C	100
Cl.NOCCCCOc1ccc(Cl)cc1	98
Cl.N#Cc1cccc(-c2ccc(C(=O)Nc3ccc4c(c3)CCN(C3CCC3)CC4)cn2)c1	96
OC(CNCc1ccco1)Cn1c2ccc(Br)cc2c2cc(Br)ccc21 (stereo not given)	92
CC(C)N(Cc1ccc(-c2ccc(C(F)(F)F)cc2)cc1)C(=O)Cn1c(CCc2cccc(F)c2F)cc(=O)c2ccc(CCCN3CCCCC3)cc21.O=C(O)C(O)C(O)C(=O)O	100
CC(N)(Cc1ccc(O)cc1)c1nnn[nH]1 (stereo not given)	93
Cc1cc(=NN=Cc2cccc(F)c2)c2cc(F)ccc2[nH]1	100
Nc1cc2c(C3CCN(CC4CCN(C(=O)/C=C/c5ccc(Cl)c(Cl)c5)CC4)CC3)c[nH]c2cn1	100
COc1ccc(CN(C)Cc2cc(C(C)C)c(C)cc2O)cc1F	98
CCOc1cc(O)c(-c2nc(N)ncc2-c2ccc3c(c2)OCCO3)cc1CC	99
C=C[C@H]1CN2CC[C@H]1C[C@@H]2[C@@H](O)c1ccnc2ccc(OC)cc12 [QUINIDINE]	98
CCc1cc(-c2onc(C(F)(F)F)c2-c2ccccc2)c(O)cc1OC	98
O=C(Nc1ccc2c(c1)CCC2)N[C@H]1CCN(CCCCCNC(=O)C2CC2c2ccc(Cl)c(Cl)c2)C1 (stereo not given in full)	86
CCOc1cc(C)ccc1N1CCN(CCCCNC(=O)c2ccc(NC(=O)c3ccc(Cl)cc3)cc2)CC1.Cl	100
COc1cc(-c2nc(-c3ccccc3)c(-c3ccccc3)[nH]2)cc(OC)c1O	100

— ChEMBL document CHEMBL1157539, “Thousands of chemical starting points for antimalarial lead identification” (Nature, 2010)
